CHX counter = Cycloheximide Counterscreen for Small Molecule Inhibitors of Shiga Toxin; AID 2314, 2010; 12% of 300,000 active; max response, %; cell reporter, cycloheximide protein synthesis inhibition counterscreen; in the data active = max response mostly above about 13%, no sharp cut-off; inactive = mostly below about 14%; also: read at 38.3 µM for the half of the compounds with a filed dose; 0% is about no effect
Shiga inhibitor = A qHTS for Small Molecule Inhibitors of Shiga Toxin | Vero cells, Shiga toxin protein synthesis inhibition reporter | inhibition, % at 38.7 µM | 9.2% of 290,000 active | AID 2315, 2010; in the data active = inhibition mostly above about 28%, no sharp cut-off; inactive = mostly below about 43%; also: 0% is about no effect
AmpC detergent = qHTS Inhibitors of AmpC Beta-Lactamase (assay with detergent). P00811. AmpC hydrolysis of nitrocefin, absorbance 480 nm, 0.01% Triton. Potency, µM (top dose mostly 114 µM), for inactives: at the top dose activity change, negative = inhibition, hits mostly inhibitors. 0.041% of 370,000 active. AID 485294, 2010;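 also: potency is read from the fitted curve at half-maximal effect; 0% = no-compound wells and -100% = no-enzyme wells; nearly all actives have a fitted effect of over 25% in size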
Target sequence (P00811 whole entry, looked up): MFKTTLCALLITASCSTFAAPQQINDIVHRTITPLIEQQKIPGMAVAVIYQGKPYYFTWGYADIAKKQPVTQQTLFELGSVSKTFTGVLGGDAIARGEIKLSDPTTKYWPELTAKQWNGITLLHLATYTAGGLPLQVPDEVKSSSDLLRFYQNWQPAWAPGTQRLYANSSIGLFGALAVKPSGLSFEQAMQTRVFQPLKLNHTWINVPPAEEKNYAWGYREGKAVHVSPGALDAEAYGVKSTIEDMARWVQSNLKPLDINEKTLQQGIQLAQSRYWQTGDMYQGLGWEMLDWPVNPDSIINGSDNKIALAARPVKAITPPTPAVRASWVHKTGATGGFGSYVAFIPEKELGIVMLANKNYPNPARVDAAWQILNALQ
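AmpC (5.3 nM in the dispensed reagent) in 20 mM phosphate pH 7.0 with 0.01% (detergent screen) or 0.0001% Triton X-100 was preincubated with compounds for 15 min at room temperature. Nitrocefin was then added from an 800 uM solution, and hydrolysis was followed at 480 nm.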
AmpC no deterg = qHTS Inhibitors of AmpC Beta-Lactamase (assay without detergent). P00811. AmpC nitrocefin hydrolysis, absorbance 480 nm, 0.0001% Triton. Potency, µM (titrated, usually from 57.1 µM), inactives show top-dose activity change, negative = inhibition, most hits filed as inhibitors. 0.52% of 330,000 active;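 also: potency is read from the fitted curve at half-maximal effect; plate controls were no compound for no effect and no enzyme for full effect; nearly all actives have a fitted effect of over 20% in size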
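20 mM phosphate pH 7.0 + 0.01% (detergent screen) or 0.0001% Triton X-100; 5.3 nM AmpC reagent; cpd preinc 15 min RT; nitrocefin (800 uM stock) to start; A480 q20 s × 4 min; Activity was normalised to no-enzyme and no-compound control wells.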
NS1 function inh = qHTS Assay for Inhibitors of Influenza NS1 Protein Function. Potency, µM (doses to about 46.1 µM), without a hit: at the highest dose activity, positive = more growth. 0.4% of 270,000 active; calls by dose curve; also: potency is read from the fitted curve at half-maximal effect; actives are rising curves; nearly all actives have a fitted effect of over 50% in size
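A cell-based growth assay was used: compounds that relieve NS1-induced slow growth of budding yeast raise OD600. Assay medium was yeast nitrogen base with ammonium sulphate and -URA supplement, pH 6.0, with 2% galactose.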
Numbers without * were called inactive; ? = inconclusive; · = no result given; [ ] = dose if it differs, or a comment. The sample as a whole holds a higher share of hits than the screen did. Unless noted, calls follow the shape of the dose curve; as a rule, active = well fitted curve in the direction sought with a large enough effect; inconclusive = small, poorly fitted or top-dose-only effect, or another doubt; inactive = no such curve, though single readings can be large; an effect the other way counts as inactive or inconclusive.

SMILES	CHX counter	Shiga inhibitor	AmpC detergent	AmpC no deterg	NS1 function inh
CCc1ccc(NC(=O)CCc2c(C)nn(-c3ccc(N4CCCCC4)nn3)c2C)cc1	49.1*	80.8*	-17.2%	99.6%	-0.9%
Cc1nc([N+](=O)[O-])cn1CC(O)c1ccc(-c2ccccc2)cc1 (configuration not stated)	-0.9	13.4	2.2%	-2.8%	-4.9%
Cc1nn(-c2ccccc2)c(C)c1NC(=O)COc1ccc(Br)cc1Cl	-0.7	-1.9	-9.2%	89.8%	1.5%
NNc1nc(-c2ccccc2Cl)nc2ccccc12	9.3	·	-19.9%	-41.7%	3.7%
COc1ccc2c(c1)CC/C(=C/c1cc(OC)c(OC)c(OC)c1)C2=O	5.9	30.2	-4.7%	81.9%	·
Cc1nc(NC(=O)c2oc3ccccc3c2C)sc1C(=O)N(C)C	40.1*	52.3*	-1.2%	129.4%	-13.2%
O=C(c1ccc(Cl)cc1)c1ccc(OCC(=O)N2CCOCC2)cc1	15.6	20.1	-12.1%	54.9%	-69.1%
COc1ccc(-c2cc(C(=O)N3CCCCCC3)no2)cc1	19.7*	69.8*	-0.8%	15.0%	-14.9%
Cc1ccc(C(=O)Nc2nc(C)c(C(=O)N(C)C)s2)o1	37.2*	79.7*	?	-20.4%	-13.5%
O=S(=O)([N-]c1nc2ccccc2nc1-[n+]1ccc(-c2ccncc2)cc1)c1ccccc1	33.6*	92.0*	?	-20.0%[11.4 µM]	·
COC(=O)c1cc(=O)n(CCc2ccccc2)c(=Nc2ccc(F)cc2)s1	0.6	7.3	-14.5%	0.708µM*	-2.1%
c1ccc(-c2cc3c(N4CCOCC4)ncnc3s2)cc1	-2.7	-8.3	-17.6%	27.9%	-62.9%
Cc1cc(NC(=O)CN2C(=O)NC(c3ccccc3)(c3ccc(C)c(C)c3)C2=O)no1 (configuration not stated)	·	·	-21.9%	-7.0%	·
CC(/C=N/NC(=O)C(O)c1ccccc1)=C\c1ccccc1 (configuration not stated)	14.5*	45.1*	-2.2%	-16.4%	-13.8%
Cc1ccc(N2CC(C(=O)Nc3nnc(SCCN4CCOCC4)s3)CC2=O)cc1 (configuration not stated)	-3.2	17.9	6.7%	104.8%	-3.6%
CCc1cc(C(=O)NCC2CCCO2)sc1C (configuration not stated)	31.0*	43.5*	0.3%	29.0%	7.1%
Cc1ccccc1/C=C1\Oc2ccccc2C1=O	·	·	·	-12.1%	·
O=C(Cc1cccc2ccccc12)NCC(=O)N1CCN(Cc2cccc(C(F)(F)F)c2)CC1	·	·	-0.1%	270.1%	·
CCN(C(=O)/C=C/c1ccc(OC)cc1)C1CCS(=O)(=O)C1 (configuration not stated)	·	·	?	-11.8%	·
O=C(Cn1c(=O)nc(-c2ccccc2)c2ccccc21)Nc1ccc(Cl)c(C(F)(F)F)c1	·	·	6.7%	·	·
CC(=O)Nc1sc(N/N=C/c2ccc(N(C)C)cc2)nc1-c1ccc(C)cc1	25.1*	57.5*	-11.7%	-17.2%	3.1%
O=C(COC(=O)c1cccc([N+](=O)[O-])c1)NNC(=O)c1cccs1	·	·	3.8%	-20.9%	·
Clc1ccc2c(c1)C1OCCC1C(c1ccco1)N2 (configuration not stated)	26.4*	65.7*	?	-15.5%	-16.2%
COc1cccc(NC(=S)Nc2ccc(F)cc2)c1	1.7	34.7	0.3%	-30.1%	13.2%
CCN(CC)c1ccc(/C=N/NC(=O)c2cccc(S(=O)(=O)N3CCOCC3)c2)c(O)c1	-2.9	-30.1	?	34.1%	5.7%
SMILES	CHX counter	Shiga inhibitor	AmpC detergent	AmpC no deterg	NS1 function inh
COc1cccc(/C=N/Nc2nc(Nc3ccccc3)nc(-n3nc(C)cc3C)n2)c1O	43.7*	31.3*	0.9%	-10.2%	5.8%
O=C(NCc1ccco1)C(c1cccs1)N(Cc1ccccc1)C(=O)Cn1nnc2ccccc21 (configuration not stated)	30.0*	48.9*	?	-14.0%	-8.4%
Cc1ccc(NC(=O)COc2ccc(-n3cnnn3)cc2)cc1C	6.8	26.1	1.6%	-13.5%	11.2%
O=C(O)c1ccc(-c2nc(-c3ccc(Cl)cc3)cs2)cc1	32.1*	81.2*	?	-37.8%	·
Cc1noc(C)c1NC(=O)Nc1cccc2c1O[C@H](CN(C)C(=O)Nc1ccc3c(c1)OCO3)[C@@H](C)CN([C@H](C)CO)C2=O	·	·	·	-1.2%	·
O=C(COc1ccc(Cl)cc1)NNC(=O)c1ccccc1C(=O)O	-3.9	-20.9	3.8%	-37.6%	11.6%
CC1(c2ccc(OC(F)F)cc2)NC(=O)N(CC(=O)N2CCN(C(=O)c3ccco3)CC2)C1=O (configuration not stated)	·	·	?	-4.3%	·
CC1CCN(S(=O)(=O)c2ccc3c(c2)N(CC(=O)NCc2ccccc2Cl)C(=O)CS3)CC1	·	·	-3.8%	·	·
